# According to PubChem BioAssay (NCATS):
# “And” between values parts separate entries of the source, which are not always exact repeats. Identical values can stand only once. Values without a mark were called inactive. Results filed as inconclusive are left out. The list shows a part of the results. A call without a number means that no potency is given here. The source made the active and inactive calls. Unless noted, the call rests on the fitted dose curve; in most records, active means well fitted curve in the direction sought with a large enough effect; inconclusive means small, poorly fitted or top-dose-only effect, or another doubt; inactive means no such curve, though single readings can be large; an effect the other way counts as inactive or inconclusive.
# Tests used:
# [1] = biological target: Peroxisome proliferator-activated receptor delta (Homo sapiens) (UniProt Q03181); assay: qHTS assay for small molecule antagonists of peroxisome proliferator-activated receptor delta signaling (AID 588535; active means well fitted inhibition curve with a large enough effect in the signal ratio, with a control signal flat, not every such curve was filed as active; the % refers to the signal ratio)
# How it was run: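 Cell-based beta-lactamase assay in antagonist mode: 4000 HEK293T PPAR-delta-UAS-bla cells per well, 5 hr preincubation then 18 hr compound incubation at 37 C. IC50 obtained by Hill equation fitting.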
# [2] = biological target: Androgen receptor (Homo sapiens) (UniProt P10275); assay: qHTS assay for small molecule antagonists of androgen receptor signaling (AID 588516; active means well fitted curve in the direction sought with a large enough effect in the signal ratio, with a control signal flat, not every such curve was filed as active; the % refers to the signal ratio)
# How it was run: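 Compounds tested in titration against 10 nM R1881 in AR-responsive bla reporter HEK 293 cells; CCF4 fluorescence (460/530 nm) after 16 h exposure gave IC50 and efficacy.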
# [3] = biological target: Cytochrome P450 3A4 (Homo sapiens) (UniProt P08684); assay: qHTS Assay for Activators of Cytochrome P450 3A4 (AID 885); further: nearly all actives have a fitted effect of over 65% in size; further: potency means the concentration at half of the fitted maximal effect
# How it was run: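 20nM CYP3A4 + 25uM Luciferin-PPXE (=KM), 200mM KPO4; cpd 10 min RT; NADPH regen, 60 min RT; stop w/ detection buffer, 20 min; luminescence. Normalized to 57 uM ketoconazole.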
# [4] = biological target: ATP-dependent 6-phosphofructokinase (Trypanosoma brucei brucei) (UniProt O15648); assay: qHTS Assay to Find Inhibitors of T. brucei phosphofructokinase: hit validation (AID 492961);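 further: luminescence reports ADP formed as PFK phosphorylates fructose-6-phosphate with ATP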
# How it was run: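 Measures ADP output of PFK (1.25 nM) at 0.1 mM ATP, 0.5 mM F6P, pH 8.0 TEA buffer with 5 mM MgCl2. No-enzyme wells define full inhibition; uninhibited enzyme wells define zero.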
# CP185 = assay: qHTS profiling for inhibitors of Plasmodium falciparum proliferation (AID 504749); further: nearly all actives have a fitted effect of over 60% in size; conditions: P. falciparum in erythrocytes, SYBR Green DNA, 72 h; series mostly up to 28.7 µM
# How it was run: (§1)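 Three-day growth assay of blood-stage parasites in erythrocytes (0.3% parasitemia, 2.5% hematocrit) at 37 C, 5% CO2, quantified by SYBR Green DNA staining after overnight detergent lysis.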
# CP191 = assay: as above; conditions: P. falciparum in erythrocytes, SYBR Green DNA, 72 h; series mostly up to 28.7 µM
# How it was run: as §1
# CP192 = assay: as above; conditions: P. falciparum in erythrocytes, SYBR Green DNA, 72 h; series mostly up to 28.7 µM
# How it was run: as §1
# CP194 = assay: as above; conditions: P. falciparum in erythrocytes, SYBR Green DNA, 72 h; series mostly up to 28.7 µM
# How it was run: as §1
# CP201 = assay: as above; conditions: P. falciparum in erythrocytes, SYBR Green DNA, 72 h; series mostly up to 28.7 µM
# How it was run: as §1
# CP203 = assay: as above; conditions: P. falciparum in erythrocytes, SYBR Green DNA, 72 h; series mostly up to 28.7 µM
# How it was run: as §1
# DFO2036 = assay: as above; conditions: P. falciparum in erythrocytes, SYBR Green DNA, 72 h; series mostly up to 28.7 µM
# How it was run: as §1
# P94_40 = assay: as above; conditions: P. falciparum in erythrocytes, SYBR Green DNA, 72 h; series mostly up to 28.7 µM
# How it was run: as §1
# PC49 = assay: as above; conditions: P. falciparum in erythrocytes, SYBR Green DNA, 72 h; series mostly up to 28.7 µM
# How it was run: as §1
# TAB113 = assay: as above; conditions: P. falciparum in erythrocytes, SYBR Green DNA, 72 h; series mostly up to 28.7 µM
# How it was run: as §1
# [5] = biological target: Androgen receptor (Homo sapiens) (UniProt P10275); assay: qHTS assay for small molecule agonists of androgen receptor signaling (AID 588515; active means well fitted curve in the direction sought with a large enough effect in the signal ratio, with a control signal flat; the % refers to the signal ratio); conditions: AR-UAS-bla HEK293, beta-lactamase ratio, agonist 16 h; active compounds read high
# How it was run: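 EC50 and efficacy came from Hill fits of titrations (up to 92 uM) normalized to 30 nM R1881 as 100% and DMSO as 0%. Compound exposure was 16 h at 37 C on AR-UAS-bla HEK293 cells, with a 405/460/530 nm CCF4 fluorescence read.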
# [6] = biological target: DNA dC->dU-editing enzyme APOBEC-3G (Homo sapiens) (UniProt Q9HC16); assay: qHTS for inhibitors of Vif-A3G interactions: Validation (AID 588379)
# How it was run: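 HeLa cells stably expressing Vif and A3G-eYFP, 700 cells/well, incubated overnight at 37 deg C, then exposed to compound overnight at 37 deg C. Inhibition of Vif-mediated degradation read as increased yellow fluorescence (Ex 488/Em 500-530) by laser-scanning cytometry.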
# [7] = Counterscreen for APE1 Inhibitors: Fluorescent Dye Displacement Assay (AID 2564);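 further: loss of thiazole orange fluorescence as the dye is displaced from duplex DNA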
# How it was run: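 Thiazole Orange displacement from dsDNA: 250 nM ThO with 50 nM TAMRA-labelled abasic-site (tetrahydrofuran) duplex in 50 mM Tris-HCl pH7.5, 50mM NaCl, 2 mM MgCl2, 0.01% Tween-20. Loss of endpoint fluorescence (ex 480 nm, em 540 nm) flags DNA binders.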
# [8] = biological target: Endonuclease 4 (Escherichia coli (strain K12)) (UniProt P0A6C1); assay: Counterscreen for APE1 Inhibitors: qHTS Assay for Inhibitors of Endonuclease IV (AID 2565)
# How it was run: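 Enzymatic AP-site incision assay using a double-stranded THF substrate labelled with TAMRA and BHQ-2; released fluorescence signals activity. Enzyme 2 nM, substrate 50 nM, 15 min compound preincubation.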
# [9] = biological target: DNA repair nuclease/redox regulator APEX1 (Homo sapiens) (UniProt P27695); assay: qHTS FP-Based Assay for Inhibitors of the Human Apurinic/apyrimidinic Endonuclease 1 (APE1) (AID 2573); further: potency means the concentration at half of the fitted maximal effect
# [10] = biological target: DNA repair nuclease/redox regulator APEX1 (Homo sapiens) (UniProt P27695); assay: Confirmation qHTS Assay for Inhibitors of the Human Apurinic/apyrimidinic Endonuclease 1 (APE1) (AID 2572); further: nearly all actives have a fitted effect of over 30% in size; further: potency means the concentration at half of the fitted maximal effect
# How it was run: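 15 min RT compound–APE1 preincubation → add 50 nM final THF-abasic TAMRA/BHQ-2 dsDNA → immediate kinetic read, 3 × 60 s, Ex 525/Em 598 → Δ fluorescence (read 3 − read 1).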
# Sequence of Cytochrome P450 3A4 (Homo sapiens) (P08684 whole entry, looked up): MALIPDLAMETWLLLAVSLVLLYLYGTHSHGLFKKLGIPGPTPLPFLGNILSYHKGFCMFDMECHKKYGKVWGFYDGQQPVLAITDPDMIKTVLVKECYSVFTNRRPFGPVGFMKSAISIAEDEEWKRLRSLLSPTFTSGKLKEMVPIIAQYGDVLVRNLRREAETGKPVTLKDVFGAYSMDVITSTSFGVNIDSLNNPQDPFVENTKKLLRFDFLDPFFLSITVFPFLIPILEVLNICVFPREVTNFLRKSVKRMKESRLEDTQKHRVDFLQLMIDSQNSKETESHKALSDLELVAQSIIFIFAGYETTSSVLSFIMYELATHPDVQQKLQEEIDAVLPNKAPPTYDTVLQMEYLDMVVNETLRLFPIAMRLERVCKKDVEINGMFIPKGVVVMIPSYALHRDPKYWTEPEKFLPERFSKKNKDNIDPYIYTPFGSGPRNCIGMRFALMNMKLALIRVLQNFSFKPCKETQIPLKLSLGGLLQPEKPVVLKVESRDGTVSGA
# Sequence of Androgen receptor (Homo sapiens) (P10275 whole entry, looked up): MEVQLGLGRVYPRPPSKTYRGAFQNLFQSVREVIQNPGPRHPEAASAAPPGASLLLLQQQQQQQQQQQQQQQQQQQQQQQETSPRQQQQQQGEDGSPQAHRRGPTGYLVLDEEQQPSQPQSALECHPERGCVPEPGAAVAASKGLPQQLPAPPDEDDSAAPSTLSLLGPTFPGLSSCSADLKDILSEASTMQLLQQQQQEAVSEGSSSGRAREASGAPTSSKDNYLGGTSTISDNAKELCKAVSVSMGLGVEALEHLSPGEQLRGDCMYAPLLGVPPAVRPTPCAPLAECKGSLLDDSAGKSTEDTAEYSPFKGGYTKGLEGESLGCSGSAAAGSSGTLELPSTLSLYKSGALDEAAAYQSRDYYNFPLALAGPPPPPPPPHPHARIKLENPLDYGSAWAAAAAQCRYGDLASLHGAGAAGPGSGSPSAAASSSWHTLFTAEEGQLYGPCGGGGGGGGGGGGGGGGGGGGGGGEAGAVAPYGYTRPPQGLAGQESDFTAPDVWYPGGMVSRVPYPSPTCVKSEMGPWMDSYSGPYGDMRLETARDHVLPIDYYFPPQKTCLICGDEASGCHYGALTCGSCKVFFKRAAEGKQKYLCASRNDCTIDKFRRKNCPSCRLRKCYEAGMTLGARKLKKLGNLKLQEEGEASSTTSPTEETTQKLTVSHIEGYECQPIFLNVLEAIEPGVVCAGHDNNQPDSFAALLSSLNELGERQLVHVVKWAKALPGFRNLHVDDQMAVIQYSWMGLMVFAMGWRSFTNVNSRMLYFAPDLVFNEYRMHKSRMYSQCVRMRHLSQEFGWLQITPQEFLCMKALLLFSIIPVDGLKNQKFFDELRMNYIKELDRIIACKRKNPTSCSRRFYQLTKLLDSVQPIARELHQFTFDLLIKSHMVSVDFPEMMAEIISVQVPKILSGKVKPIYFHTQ
# Sequence of Peroxisome proliferator-activated receptor delta (Homo sapiens) (Q03181 whole entry, looked up): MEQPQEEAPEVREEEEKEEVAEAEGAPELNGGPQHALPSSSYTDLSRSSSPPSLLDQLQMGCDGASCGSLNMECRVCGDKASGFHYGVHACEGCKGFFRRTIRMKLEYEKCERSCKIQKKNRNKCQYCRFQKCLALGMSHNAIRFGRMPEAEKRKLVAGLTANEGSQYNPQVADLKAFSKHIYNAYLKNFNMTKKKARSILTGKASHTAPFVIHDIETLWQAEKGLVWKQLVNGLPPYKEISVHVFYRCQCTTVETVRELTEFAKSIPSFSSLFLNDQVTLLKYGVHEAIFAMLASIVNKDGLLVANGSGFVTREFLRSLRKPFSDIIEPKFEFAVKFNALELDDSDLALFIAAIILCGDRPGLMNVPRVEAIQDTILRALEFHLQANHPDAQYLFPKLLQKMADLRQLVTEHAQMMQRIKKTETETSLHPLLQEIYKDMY
# Sequence of DNA dC->dU-editing enzyme APOBEC-3G (Homo sapiens) (Q9HC16 whole entry, looked up): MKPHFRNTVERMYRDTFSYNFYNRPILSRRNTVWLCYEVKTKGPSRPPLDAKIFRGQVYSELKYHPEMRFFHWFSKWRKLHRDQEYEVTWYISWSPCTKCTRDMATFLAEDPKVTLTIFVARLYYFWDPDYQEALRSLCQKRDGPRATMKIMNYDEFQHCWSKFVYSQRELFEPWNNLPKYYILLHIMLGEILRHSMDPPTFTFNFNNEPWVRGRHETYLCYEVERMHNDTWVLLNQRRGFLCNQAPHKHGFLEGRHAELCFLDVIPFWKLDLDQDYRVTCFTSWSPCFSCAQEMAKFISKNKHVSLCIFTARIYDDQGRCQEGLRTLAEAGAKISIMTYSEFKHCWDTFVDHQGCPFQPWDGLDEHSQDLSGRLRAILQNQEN
# Sequence of DNA repair nuclease/redox regulator APEX1 (Homo sapiens) (P27695 whole entry, looked up): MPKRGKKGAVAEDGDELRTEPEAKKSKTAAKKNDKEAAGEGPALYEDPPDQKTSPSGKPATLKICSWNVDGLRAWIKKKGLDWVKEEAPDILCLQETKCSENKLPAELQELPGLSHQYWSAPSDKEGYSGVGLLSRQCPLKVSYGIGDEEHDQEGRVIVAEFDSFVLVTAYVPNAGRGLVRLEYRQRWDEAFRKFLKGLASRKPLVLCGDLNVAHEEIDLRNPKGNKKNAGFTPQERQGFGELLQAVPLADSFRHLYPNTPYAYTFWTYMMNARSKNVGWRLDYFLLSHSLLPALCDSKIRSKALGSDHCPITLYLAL
# Sequence of ATP-dependent 6-phosphofructokinase (Trypanosoma brucei brucei) (O15648 whole entry, looked up): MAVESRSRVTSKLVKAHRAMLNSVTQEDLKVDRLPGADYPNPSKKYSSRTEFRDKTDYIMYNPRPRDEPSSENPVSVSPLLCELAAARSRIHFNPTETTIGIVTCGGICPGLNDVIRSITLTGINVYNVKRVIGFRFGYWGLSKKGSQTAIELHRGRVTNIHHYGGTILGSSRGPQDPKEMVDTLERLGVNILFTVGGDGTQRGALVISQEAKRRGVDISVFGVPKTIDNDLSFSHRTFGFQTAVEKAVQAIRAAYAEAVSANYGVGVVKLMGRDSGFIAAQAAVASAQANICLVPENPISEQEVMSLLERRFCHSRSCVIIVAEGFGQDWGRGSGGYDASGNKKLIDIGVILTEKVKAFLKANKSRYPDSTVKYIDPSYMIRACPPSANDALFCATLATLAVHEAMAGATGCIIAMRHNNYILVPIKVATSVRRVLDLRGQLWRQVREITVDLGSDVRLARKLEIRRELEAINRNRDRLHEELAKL
compound,measurement,setting,value
CC(C)OCC1CO1 (stereo not given),outcome,[1],inactive
OC1CCCCC1,outcome,[1],inactive
Cc1ccc(N)cc1[N+](=O)[O-],outcome,[2],inactive
COc1cc(-c2ccc(N=C=O)c(OC)c2)ccc1N=C=O,Potency,[3],inactive
CC(=O)Nc1cccc(C)c1,outcome,[1],inactive
C=C1CC[C@H](O)C/C1=C/C=C1\CCC[C@]2(C)[C@@H]([C@H](C)CCCC(C)C)CC[C@@H]12,Potency,[3],inactive
same,outcome,[4],inactive
same,Potency,CP185,inactive
same,Potency,CP191,inactive
same,Potency,CP192,inactive
same,Potency,CP194,inactive
same,Potency,CP201,inactive
same,Potency,CP203,inactive
same,Potency,DFO2036,inactive
same,Potency,P94_40,inactive
same,Potency,PC49,inactive
same,Potency,TAB113,inactive
CCNC(=S)NCC,Potency,[3],inactive
O=C(O)/C=C/c1ccc(/C=C/C(=O)O)cc1,activation,[5],-7.2%
same,outcome,[1],inactive
c1ccc(SCCSc2ccccc2)cc1,activation,[5],12.3%
CCOC(=O)C1OC1c1ccccc1 (stereo not given),outcome,[1],inactive
C/C(Cl)=C/CCl,activation,[5],10.2%
same,outcome,[2],inactive
same,outcome,[1],inactive
OCC(CBr)(CBr)CBr,outcome,[1],inactive
Cc1ccc(C(=O)O)cc1[N+](=O)[O-],activation,[5],6.4%
same,outcome,[2],inactive
c1ccc2c(c1)ccc1ccccc12,activation,[5],-2.75% and -0.0415%
same,outcome,[2],inactive
CC(=O)OC(C(=O)c1ccccc1)c1ccccc1 (stereo not given),activation,[5],-5.55%
CCCCCCCCC1CO1 (stereo not given),activation,[5],13.4%
same,outcome,[2],inactive
same,outcome,[1],inactive
CCCCC(CC)COCCCN (stereo not given),Potency,[3],inactive
Nc1ccc(N=Nc2ccccc2)c(N)c1,Potency,[3],inactive
CC(C)S,outcome,[1],inactive
C=C(C#N)C(=O)OCC,outcome,[1],inactive
Cc1ccc2ccc3cccc4ccc1c2c34,outcome,[1],inactive
Brc1cc(Oc2cc(Br)c(Br)c(Br)c2Br)c(Br)c(Br)c1Br,outcome,[1],inactive
COc1ccc(C)cc1N,activation,[5],1.38%
CCC(Cl)CC(Cl)C(Cl)C(Cl)C(Cl)C(C)Cl (stereo not given),activation,[5],-4.22%
same,outcome,[1],inactive
C=CC(C)(O)CCCC(C)CCCC(C)CCCC(C)C (stereo not given),outcome,[6],inactive
same,outcome,[1],inactive
O=C(O)c1ccc([N+](=O)[O-])cc1,outcome,[1],inactive
CCc1ccc(C(c2ccc(CC)cc2)C(Cl)Cl)cc1,activation,[5],-10.8%
CCCCNCC,outcome,[1],inactive
NC(=O)Nc1nc2ccccc2[nH]1,outcome,[1],inactive
Nc1cc([N+](=O)[O-])ccc1O,activation,[5],-20.1%
same,outcome,[2],inactive
same,outcome,[1],inactive
Nc1ccc(-c2ccc(N)c(O)c2)cc1O,activation,[5],4.81%
C=CC(=O)OCCCCCCOC(=O)C=C,Potency,[3],inactive
same,activation,[5],1.98%
same,outcome,[1],inactive
Cc1c(C(=O)O)c(O)cc2c1C(=O)c1c(O)c([C@H]3O[C@H](CO)[C@@H](O)[C@H](O)[C@H]3O)c(O)c(O)c1C2=O,outcome,[4],inactive
same,outcome,[6],inactive
same,outcome,[1],inactive
same,Potency,CP185,inactive
same,Potency,CP191,inactive
same,Potency,CP192,inactive
same,Potency,CP194,inactive
same,Potency,CP201,inactive
same,Potency,CP203,inactive
same,Potency,DFO2036,inactive
same,Potency,P94_40,inactive
same,Potency,PC49,inactive
same,Potency,TAB113,inactive
Oc1cc2c(cc1O)[C@H]1c3ccc(O)c(O)c3OC[C@@]1(O)C2,Potency,[3],inactive
same,outcome,[6],inactive
C/C=C/C=C/C=O,outcome,[2],inactive
Cc1cc(=O)oc2cc(O)cc(O)c12,Potency,[3],inactive
C/C=C1/C(=O)C[C@H]2[C@@H]3CCC4=CC(=O)CC[C@]4(C)[C@H]3CC[C@]12C,Potency,[3],1 µM (active)
O=c1nc2s/c(=C\c3ccco3)c(=O)n2nc1Cc1ccccc1,outcome,[7],inactive
same,outcome,[8],inactive
same,Potency,[9],inactive
O=[N+]([O-])c1cc(N(CCO)CCO)ccc1NCCO,activation,[5],15% and 1.64%
same,outcome,[2],inactive
CCCCCCCC/C=C\CCCCCCCC(=O)N(CCO)CCO,Potency,[3],inactive
same,outcome,[1],inactive
Cc1ccc(-c2nc(SCC(=O)Nc3ccccc3OC(F)F)c3c(C)c(C(=O)O)sc3n2)cc1,outcome,[7],inactive
same,outcome,[8],inactive
same,Potency,[10],7.94 µM (active)
same,Potency,[9],11.2 µM (active)
O=C(OCc1ccccc1)c1ccccc1O,outcome,[1],inactive
O=C(Cl)c1ccc([N+](=O)[O-])cc1,activation,[5],25.7%
same,outcome,[2],inactive
CC1=C(/C=C/C(C)=C/C=C/C(C)=C/C=O)C(C)(C)CCC1,Potency,[3],inactive
CC/C=C/C/C=C/C/C=C/CCCCCCCC(=O)OCC,Potency,[3],inactive
Cc1cc2nc(N)sc2cc1C,Potency,[3],inactive
Cc1ccc(Cc2cnc(N)s2)o1,outcome,[7],inactive
same,outcome,[8],inactive
same,Potency,[10],inactive
C=CCn1c(=S)[nH]c2scc(-c3ccco3)c2c1=O,outcome,[7],inactive
same,outcome,[8],inactive
same,Potency,[9],inactive
CN(C)c1ccc(C(=N)c2ccc(N(C)C)cc2)cc1,Potency,[3],inactive
Cc1cc(-c2ccc(N=Nc3cc(S(=O)(=O)O)c4ccccc4c3N)c(C)c2)ccc1N=Nc1cc(S(=O)(=O)O)c2ccccc2c1N,Potency,[3],inactive
Cc1cc(C)c2nc(-c3ccco3)cc(C(=O)O)c2c1,outcome,[7],inactive
same,outcome,[8],inactive
same,Potency,[10],12.6 µM (active)
same,Potency,[9],inactive
S=C(NC1CCCCC1)NC1CCCCC1,Potency,[3],inactive
same,outcome,[1],inactive
Nc1ccc(N)c(Cl)c1,Potency,[3],inactive
N/C(=N\OC(=O)Nc1ccccc1)c1ccno1,outcome,[7],inactive
same,outcome,[8],inactive
same,Potency,[10],inactive
same,Potency,[9],inactive
Nc1ccc2c(c1)C(=O)c1ccccc1C2=O,Potency,[3],inactive
same,outcome,[1],inactive
N#Cc1ccccc1CN1C(=O)S/C(=C/c2cccn2-c2cccc(C(=O)O)c2)C1=O,outcome,[8],inactive
same,Potency,[10],14.1 µM (active)
same,Potency,[9],inactive
